Inconclusive results are not listed. A call without a number means that no potency is given here. Calls of active or inactive are those of the source. Calls follow the shape of the dose curve; as a rule, active = well fitted inhibition curve with a large enough effect; inconclusive = small, poorly fitted or top-dose-only effect; inactive = flat fitted curve, though single readings scatter.

The assay has as its system Zika virus NS2B-NS3 protease. Put plainly: Primary screen GU AMC qHTS for Zika virus inhibitors (AID 1347154). Also: nearly all actives have a fitted effect of over 70% in size. Conditions: Zika NS2B-NS3 unlinked protease, AMC fluorogenic substrate; series mostly up to 54.1 µM. In short, it runs like this: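 Fluorogenic AMC-substrate cleavage by noncovalent NS2B-NS3 protease complex (25 nM, pH 8.0 Tris buffer with Tween 20) followed for 15 minutes at room temperature (~20% conversion). Percent inhibition from ex340/em450 signal change, fitted by 4-parameter Hill equation.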
Turning to `NCCC(O)(P(=O)(O)O)P(=O)(O)O`, the Potency result was “inactive”.
On to `C/C=C/c1ccc(OC)cc1`, for which the Potency entry was “inactive”.
In the case of `CNC(=O)CN(CCN(CCN(CC(=O)[O-])CC(=O)NC)CC(=O)[O-])CC(=O)[O-].O.[Gd+3]`, the Potency entry is “inactive”.
Then `Cc1ccc(C(=O)C(C)CN2CCCCC2)cc1` (stereo not drawn), with “inactive”; and `CC(=O)OCC(=O)[C@@]1(O)[C@H](C)C[C@H]2[C@@H]3CCC4=CC(=O)C=C[C@]4(C)[C@@]3(F)[C@@H](O)C[C@@]21C`, with “inactive”.
The result for `CN1C(CCl)Nc2cc(Cl)c(S(N)(=O)=O)cc2S1(=O)=O` (stereo not drawn) reads “inactive”.
`CN(C)C(=S)SC(=S)N(C)C`: the Potency result is “inactive”.
For `CCN(CCCc1ccccc1)CCCc1ccccc1`, the Potency entry is “inactive”.
For `Cc1cccc(C)c1NC(=O)CN1CCN(CCCC(c2ccc(F)cc2)c2ccc(F)cc2)CC1`, the Potency result was “inactive”.
Then `CC(C)(C)NC(=O)[C@@H]1CN(Cc2cccnc2)CCN1C[C@@H](O)C[C@@H](Cc1ccccc1)C(=O)N[C@H]1c2ccccc2C[C@H]1O`, with “inactive”.
Take `CN(C)CCOc1ccccc1Cc1ccccc1`: the Potency entry is “inactive”.
As for `CN1CCN(C(c2ccccc2)c2ccccc2)CC1`, the Potency entry is “inactive”.
As for `CCCC(=O)Nc1ccc(OCC(O)CNC(C)C)c(C(C)=O)c1` (stereo not drawn), the Potency result is “inactive”.
Then `O=C1OC(c2ccc(O)cc2)(c2ccc(O)cc2)c2ccccc21`, with “inactive”; and `CC[N+](CC)(CCNC(=O)C(=O)NCC[N+](CC)(CC)Cc1ccccc1Cl)Cc1ccccc1Cl`, with “inactive”; and `Cc1c(C(N)=O)cc([N+](=O)[O-])cc1[N+](=O)[O-]`, with “inactive”.
Turning to `CC(C)n1nc(-c2cc3cc(O)ccc3[nH]2)c2c(N)ncnc21`, the Potency entry is “inactive”.
As to `CCN1CCC[C@H]1CNC(=O)c1c(OC)ccc(Br)c1OC`, the Potency entry was “inactive”.
